PubChem BioAssay (NCATS)
Inconclusive results are not listed. Active and inactive are the calls of the source. Calls follow the shape of the dose curve; as a rule, active = well fitted curve in the direction sought with a large enough effect; inconclusive = small, poorly fitted or top-dose-only effect, or another doubt; inactive = no such curve, though single readings can be large; an effect the other way counts as inactive or inconclusive.

Columns and labels:
[1] = Quantitative High-Throughput drug screen in 47 multiple myeloma cell lines against the NCATS MIPE library collection: KMS27_JCRB cell viability assay (AID 1918970); also: nearly all actives have a fitted effect of over 30% in size; also: potency is read from the fitted curve at half-maximal effect
Procedure, shortened: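 Luminescent ATP read-out (CellTiter-Glo, 5 min at room temperature) after 48 h compound exposure of 500 KMS27_JCRB cells per well; DMSO wells define full viability and media-only wells zero.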

[2] = Quantitative High-Throughput drug screen in 47 multiple myeloma cell lines against the NCATS MIPE library collection: KMS12BM_JCRB cell viability assay (AID 1918971); also: nearly all actives have a fitted effect of over 35% in size; also: potency is read from the fitted curve at half-maximal effect
Procedure, shortened: (§1)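 Myeloma cell lines, 500 cells per well, exposed to MIPE 4.0 library compounds for 48 h at 37C, 5% CO2. Viability from ATP by CellTiter-Glo luminescence; normalised to DMSO (100%) and media-only (0%) wells.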

[3] = Quantitative High-Throughput drug screen in 47 multiple myeloma cell lines against the NCATS MIPE library collection: KMS12PE_JCRB cell viability assay (AID 1918972); also: nearly all actives have a fitted effect of over 30% in size; also: potency is read from the fitted curve at half-maximal effect
Procedure, shortened: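 Steps: seed 500 cells per well; pin-transfer MIPE 4.0 library; incubate 48 h at 37C, 5% CO2, humidified; add CellTiter-Glo, 5 min room temperature; read luminescence.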

[4] = Quantitative High-Throughput drug screen in 47 multiple myeloma cell lines against the NCATS MIPE library collection: MOLP8_DSMZ cell viability assay (AID 1918977); also: nearly all actives have a fitted effect of over 45% in size; also: potency is read from the fitted curve at half-maximal effect
Procedure, shortened: (§2)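 Inhibition of viability over 48 h was scored by ATP content (CellTiter-Glo) in 500-cell wells. Zero and full viability were defined by media-only and DMSO-only wells.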

[5] = Quantitative High-Throughput drug screen in 47 multiple myeloma cell lines against the NCATS MIPE library collection: OCIMY1_PLB cell viability assay (AID 1918979); also: nearly all actives have a fitted effect of over 35% in size
Procedure, shortened: as §2

[6] = Quantitative High-Throughput drug screen in 47 multiple myeloma cell lines against the NCATS MIPE library collection: MM1R_ATCC cell viability assay (AID 1918981); also: nearly all actives have a fitted effect of over 35% in size; also: potency is read from the fitted curve at half-maximal effect
Procedure, shortened: as §2

[7] = Quantitative High-Throughput drug screen in 47 multiple myeloma cell lines against the NCATS MIPE library collection: KMS34_JCRB cell viability assay (AID 1918985); also: nearly all actives have a fitted effect of over 40% in size; also: potency is read from the fitted curve at half-maximal effect
Procedure, shortened: as §2

[8] = Quantitative High-Throughput drug screen in 47 multiple myeloma cell lines against the NCATS MIPE library collection: SKMM1_PLB cell viability assay (AID 1919863); settings: SKMM1 myeloma viability, CellTiter-Glo ATP, 48 h; viability: stronger effect = lower value; also: nearly all actives have a fitted effect of over 35% in size; also: potency is read from the fitted curve at half-maximal effect
Procedure, shortened: as §2

[9] = Quantitative High-Throughput drug screen in 47 multiple myeloma cell lines against the NCATS MIPE library collection: KMS26_JCRB cell viability assay (AID 1918975); also: nearly all actives have a fitted effect of over 45% in size; also: potency is read from the fitted curve at half-maximal effect
Procedure, shortened: as §1

[10] = Quantitative High-Throughput drug screen in 47 multiple myeloma cell lines against the NCATS MIPE library collection: MMM1_PLB cell viability assay (AID 1918976)
Procedure, shortened: as §2

[11] = Quantitative High-Throughput drug screen in 47 multiple myeloma cell lines against the NCATS MIPE library collection: NCIH929_DSMZ cell viability assay (AID 1918978); also: nearly all actives have a fitted effect of over 35% in size; also: potency is read from the fitted curve at half-maximal effect
Procedure, shortened: as §2

[12] = Quantitative High-Throughput drug screen in 47 multiple myeloma cell lines against the NCATS MIPE library collection: MM1S_ATCC cell viability assay (AID 1918980); also: nearly all actives have a fitted effect of over 45% in size; also: potency is read from the fitted curve at half-maximal effect
Procedure, shortened: as §2

[13] = Quantitative High-Throughput drug screen in 47 multiple myeloma cell lines against the NCATS MIPE library collection: KMS28PE_JCRB cell viability assay (AID 1918983); also: nearly all actives have a fitted effect of over 35% in size; also: potency is read from the fitted curve at half-maximal effect
Procedure, shortened: as §2

[14] = Quantitative High-Throughput drug screen in 47 multiple myeloma cell lines against the NCATS MIPE library collection: L363_DSMZ cell viability assay (AID 1918984); also: nearly all actives have a fitted effect of over 40% in size; also: potency is read from the fitted curve at half-maximal effect
Procedure, shortened: as §2

[15] = Quantitative High-Throughput drug screen in 47 multiple myeloma cell lines against the NCATS MIPE library collection: KMS21BM_JCRB cell viability assay (AID 1918974); settings: ATP luminescence, 48 h; viability: at 45.8 µM (top of the series) unless noted; also: potency is read from the fitted curve at half-maximal effect
Procedure, shortened: (§3)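 Relative luminescence from CellTiter-Glo served as the viability signal, referenced to DMSO-treated (100%) and cell-free medium (0%) controls. Treatment lasted 48 hours at 37C with 500 cells per well.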

[16] = Quantitative High-Throughput drug screen in 47 multiple myeloma cell lines against the NCATS MIPE library collection: OPM1_PLB cell viability assay (AID 1918989); also: nearly all actives have a fitted effect of over 40% in size; also: potency is read from the fitted curve at half-maximal effect
Procedure, shortened: as §2

[17] = Quantitative High-Throughput drug screen in 47 multiple myeloma cell lines against the NCATS MIPE library collection: OCIMY7_PLB cell viability assay (AID 1918987); also: nearly all actives have a fitted effect of over 65% in size; also: potency is read from the fitted curve at half-maximal effect
Procedure, shortened: as §2

[18] = Quantitative High-Throughput drug screen in 47 multiple myeloma cell lines against the NCATS MIPE library collection: KMS20_JCRB cell viability assay (AID 1918973); also: nearly all actives have a fitted effect of over 45% in size; also: potency is read from the fitted curve at half-maximal effect
Procedure, shortened: as §3

[19] = Quantitative High-Throughput drug screen in 47 multiple myeloma cell lines against the NCATS MIPE library collection: OCIMY5_PLB cell viability assay (AID 1918988); also: nearly all actives have a fitted effect of over 65% in size; also: potency is read from the fitted curve at half-maximal effect
Procedure, shortened: as §2

[20] = Quantitative High-Throughput drug screen in 47 multiple myeloma cell lines against the NCATS MIPE library collection: LP1_DSMZ cell viability assay (AID 1918982); also: nearly all actives have a fitted effect of over 35% in size; also: potency is read from the fitted curve at half-maximal effect
Procedure, shortened: as §2

Cc1c(OCC(F)(F)F)ccnc1CS(=O)c1nc2ccccc2[nH]1 (stereo not given)
active: Potency [3] 18.7 µM | Potency [6] 0.833 µM
inactive: Potency [1] | Potency [2] | Potency [4] | Potency [5] | Potency [7] | viability [8] 128%

COc1c2occc2cc2ccc(=O)oc12
inactive: Potency [1] | Potency [3] | Potency [9] | Potency [6] | Potency [13] | Potency [14] | Potency [7] | viability [8] 118%
active: Potency [2] 20.9 µM | Potency [10] 1.32 µM | Potency [11] 5.26 µM | Potency [12] 18.7 µM

C[Se]CCC(N)C(=O)O (stereo not given)
active: viability [15] 325% [at 92.2 µM] | Potency [10] 0.855 µM
inactive: Potency [1] | Potency [2] | Potency [3] | Potency [4] | Potency [11] | Potency [5] | Potency [12] | Potency [13] | Potency [14] | Potency [16]

NNc1nncc2ccccc12
inactive: Potency [1] | Potency [2] | Potency [3] | Potency [9] | Potency [11] | Potency [5] | Potency [6] | Potency [13] | Potency [14] | Potency [7] | Potency [17] | Potency [16] | viability [8] 116%
active: Potency [10] 20.9 µM

O=c1c(O)c(-c2cc(O)c(O)c(O)c2)oc2cc(O)cc(O)c12
active: Potency [2] 23.5 µM | Potency [10] 18.7 µM | Potency [4] 18.7 µM | Potency [6] 20.9 µM | Potency [13] 23.5 µM | Potency [19] 23.5 µM | Potency [8] 20.9 µM
inactive: Potency [1] | Potency [3] | Potency [18] | Potency [5]

COc1ccccc1N1CCN(CCN(C(=O)C2CCCCC2)c2ccccn2)CC1
inactive: Potency [2] | Potency [9] | Potency [4] | Potency [5] | Potency [20] | Potency [7] | Potency [16] | viability [8] 126%
active: Potency [1] 9.35 µM | Potency [3] 18.7 µM | Potency [18] 5.26 µM | Potency [11] 8.33 µM | Potency [17] 7.43 µM

COC(=O)N[C@H](C(=O)N[C@@H](Cc1ccccc1)[C@@H](O)CN(Cc1ccc(-c2ccccn2)cc1)NC(=O)[C@@H](NC(=O)OC)C(C)(C)C)C(C)(C)C
inactive: Potency [1] | Potency [3] | Potency [11] | Potency [5] | Potency [12] | Potency [14] | Potency [16]
active: Potency [2] 20.9 µM | Potency [10] 6.62 µM | Potency [7] 20.9 µM

CC1=C(C(=O)O)N2C(=O)[C@@H](NC(=O)[C@H](N)C3=CCC=CC3)[C@H]2SC1
inactive: Potency [1] | Potency [2] | Potency [3] | Potency [9] | Potency [4] | Potency [11] | Potency [5] | Potency [6] | Potency [20] | Potency [7] | Potency [19] | Potency [16] | viability [8] 126%

NC(=NCc1ccccc1)NC(=O)c1nc(Cl)c(N)nc1N
active: Potency [1] 33.2 µM | Potency [18] 7.43 µM | Potency [11] 1.32 µM | Potency [12] 0.935 µM | Potency [14] 23.5 µM | Potency [17] 8.33 µM | Potency [16] 16.6 µM
inactive: Potency [2] | Potency [9] | Potency [5] | Potency [6] | Potency [7] | Potency [19] | viability [8] 140%

Cc1cc(Cl)ccc1OCCCC(=O)NO
inactive: Potency [4]
active: Potency [1] 3.32 µM | Potency [2] 16.6 µM | Potency [3] 14.8 µM | Potency [9] 8.33 µM | Potency [10] 2.64 µM | Potency [11] 2.64 µM | Potency [6] 23.5 µM | Potency [20] 26.4 µM | Potency [7] 26.4 µM | Potency [17] 0.59 µM | Potency [16] 20.9 µM

Nc1nc(OCc2ccccc2)c2[nH]cnc2n1
active: Potency [1] 14.8 µM | Potency [15] 4.69 µM
inactive: Potency [2] | Potency [6] | Potency [20] | Potency [13] | viability [8] 128%

CCOC(=O)C(C)Oc1cccc2c(=O)n(CC(=O)Nc3ccc4c(c3)OCCO4)ccc12 (stereo not given)
inactive: Potency [1] | Potency [3] | Potency [11] | Potency [5] | Potency [7] | Potency [17]
active: Potency [2] 23.5 µM | Potency [14] 9.35 µM

O=C(O)c1cn(-c2ccc(F)cc2)c2cc(N3CCNCC3)c(F)cc2c1=O
inactive: Potency [1] | Potency [3] | Potency [9] | Potency [11] | Potency [5] | Potency [6] | Potency [13] | Potency [17] | Potency [16]
active: Potency [2] 2.35 µM | Potency [10] 11.8 µM

Nc1ccn([C@@H]2O[C@H](CO)[C@@H](O)C2O)c(=O)n1 (stereo not given in full)
inactive: Potency [1] | Potency [2] | Potency [3] | Potency [4] | Potency [6] | Potency [13] | Potency [17] | Potency [16] | viability [8] 123%

O=C(CS(=O)Cc1ccco1)NCC=CCOc1cc(CN2CCCCC2)ccn1 (stereo not given)
inactive: Potency [1] | Potency [2] | Potency [3] | Potency [5] | Potency [6] | Potency [13] | Potency [14] | Potency [7] | viability [8] 134%

NS(=O)(=O)c1cc(C(=O)O)c(NCc2ccco2)cc1Cl
inactive: Potency [1] | Potency [2] | Potency [3] | Potency [11] | Potency [5] | Potency [6] | Potency [20] | Potency [13] | Potency [14] | Potency [7] | Potency [16]
active: Potency [9] 0.209 µM
